Test results reported in PubChem BioAssay (NCI).
About 79,000 compounds went through this panel and 15% of them were active in at least one assay; those are over-represented in the sample as a whole. Activity calls are given as the source filed them. No stated cut-off is given here; in the data, active means growth inhibition above about 70%; inactive means the rest.

Columns and labels:
[1] = NCI Yeast Anticancer Drug Screen. Data for the rad50 strain (AID 155);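 further: 0% = growth of vehicle-only cultures of the same strain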; details: S. cerevisiae rad50 strain growth inhibition, active compounds read high
Summary of the method: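 Relative growth inhibition (compound vs vehicle) was measured in yeast with a defined repair-gene alteration.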

[2] = NCI Yeast Anticancer Drug Screen. Data for the mec2-1 strain (AID 157); details: S. cerevisiae mec2-1 strain, active compounds read high
Summary of the method: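 Cells of the genetically defined mec2-1 yeast strain are incubated with test compound. Inhibition of growth is calculated against vehicle-treated controls.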

[3] = NCI Yeast Anticancer Drug Screen. Data for the sgs1 mgt1 strain (AID 161);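 further: 0% = growth of cultures given vehicle only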; details: S. cerevisiae sgs1 mgt1 strain, active compounds read high
Summary of the method: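 Read-out: growth inhibition vs vehicle controls. Cells: mutant yeast strain deficient in DNA damage repair.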

[4] = NCI Yeast Anticancer Drug Screen. Data for the cln2 rad14 strain (AID 165);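 further: 0% = growth equal to vehicle treated cultures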; details: S. cerevisiae cln2 rad14 strain, active compounds read high
Summary of the method: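 The screen exposed genetically defined yeast (cln2 rad14) to test compounds and scored growth inhibition relative to vehicle-treated controls.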

[5] = NCI Yeast Anticancer Drug Screen. Data for the bub3 strain (AID 167); details: S. cerevisiae bub3 mutant strain, active compounds read high
Summary of the method: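 Screening used yeast with an engineered genetic alteration affecting cell cycle control. Compound-exposed cultures were compared with vehicle cultures, and reduced growth was taken as inhibition.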

[6] = NCI Yeast Anticancer Drug Screen. Data for the mlh1 rad18 strain (AID 175); details: S. cerevisiae mlh1 rad18 strain growth inhibition, active compounds read high
Summary of the method: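 Compound-treated yeast growth, normalised to vehicle controls. Strain bears defined DNA repair mutations.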

[7] = at 5.0 µM (retest, dose inferred, filed as 0.5)
[8] = at 50.0 µM (retest, dose inferred, filed as 5.0)

Measured: growth inhibition

COC(=O)CCCC(=O)NC1=C(Nc2ccccc2)C(=O)c2ccccc2C1=O
active: [1]; [8] 72%
inactive: [1]; [7] 27% | [1]; at 50.0 µM 45.5% | [2]; [7] 15% | [2]; [8] 41% | [2]; at 50.0 µM 14.5% | [3]; [7] 22% | [3]; [8] 50% | [3]; at 50.0 µM 52.2% | [4]; [7] 15% | [4]; [8] 24% | [4]; at 50.0 µM 38.6% | [5]; [7] 33% | [5]; [8] 67% | [5]; at 50.0 µM 61% | [6]; [7] 23% | [6]; [8] 60% | [6]; at 50.0 µM 16.3%

O=C1/C(=C\c2ccccc2)CN(C(=O)CCN2CCCCC2)C/C1=C/c1ccccc1
inactive: [1]; [7] 16% | [2]; [7] 22% | [2]; [8] 57% | [6]; [7] 28%
active: [1]; [8] 71% | [1]; at 50.0 µM 89.8% | [2]; at 50.0 µM 92.8% | [3]; [7] 98% | [3]; [8] 99% | [3]; at 50.0 µM 90.3% | [4]; [7] 83% | [4]; [8] 99% | [4]; at 50.0 µM 90.3% | [5]; [7] 99% | [5]; [8] 99% | [5]; at 50.0 µM 90.8% | [6]; [8] 74% | [6]; at 50.0 µM 88.8%

C=C(C)C(CC=C(C)C)Cc1c(O)cc(OC)c2c1OC(c1ccc(O)cc1O)C(O)C2=O (stereo not drawn)
active: [6]; at 50.0 µM 85.3%
inactive: [1]; [7] 29% | [1]; [8] 22% | [1]; at 50.0 µM 34.1% | [2]; [7] 27% | [2]; [8] 28% | [2]; at 50.0 µM 23.4% | [3]; [7] -23% | [3]; [8] 42% | [3]; at 50.0 µM 55.2% | [4]; [7] 19% | [4]; [8] 32% | [4]; at 50.0 µM 43.9% | [5]; [7] -5% | [5]; [8] 38% | [5]; at 50.0 µM 57% | [6]; [7] 24% | [6]; [8] 23%

COc1ccc(C2COc3c(ccc(O)c3O)C2)cc1 (stereo not drawn)
active: [1]; [8] 99% | [1]; at 50.0 µM 93.3% | [2]; [8] 99% | [2]; at 50.0 µM 97.3% | [3]; [8] 97% | [3]; at 50.0 µM 94.7% | [4]; [8] 98% | [4]; at 50.0 µM 89.2% | [5]; [8] 98% | [5]; at 50.0 µM 81.4% | [6]; [8] 98% | [6]; at 50.0 µM 96.8%
inactive: [1]; [7] 1% | [2]; [7] 9% | [3]; [7] -2% | [4]; [7] 11% | [5]; [7] 11% | [6]; [7] 1%

C[N+](C)([O-])CCC=C1c2ccccc2CCc2ccccc21
active: [5]; at 50.0 µM 73.5%
inactive: [1]; [7] 10% | [1]; [8] 46% | [1]; at 50.0 µM 62.5% | [2]; [7] 12% | [2]; [8] 9% | [2]; at 50.0 µM 28.4% | [3]; [7] -2% | [3]; [8] 33% | [3]; at 50.0 µM 7.75% | [4]; [7] -20% | [4]; [8] 21% | [4]; at 50.0 µM 12.5% | [5]; [7] 3% | [5]; [8] 33% | [6]; [7] 4% | [6]; [8] 33% | [6]; at 50.0 µM 33.5%

C=C1C(=O)OC(C)(C)C1c1ccc(Cl)c(Cl)c1 (stereo not drawn)
inactive: [1]; [7] 25% | [2]; [7] 35% | [3]; [7] 39% | [4]; [7] 18% | [5]; [7] 37% | [6]; [7] 38%
active: [1]; [8] 99% | [1]; at 50.0 µM 99.5% | [2]; [8] 99% | [2]; at 50.0 µM 99.8% | [3]; [8] 99% | [3]; at 50.0 µM 99.8% | [4]; [8] 97% | [4]; at 50.0 µM 99.2% | [5]; [8] 99% | [5]; at 50.0 µM 99.5% | [6]; [8] 98% | [6]; at 50.0 µM 99.7%
